Experimental data reported in PubChem BioAssay.
Calls of active or inactive are those of the source. Unless noted, how the calls were made is not given here.

How the values were obtained:
[1] = A549 cell viability effects, profiling panel, calcein-AM fluorescence, 48 h, basal (AID 1162); conditions: higher = more signal; further: test concentration not given here
[2] = adipocyte viability effects, profiling panel, cell-based, 3T3-L1 adipocytes, calcein-AM fluorescence, 48 h, basal (AID 1163); conditions: 3T3-L1 adipocytes viability, higher = more signal; further: test concentration not given here
[3] = HepG2 cell viability effects, profiling panel, calcein-AM fluorescence, 48 h, basal (AID 1164); conditions: higher = more signal; further: test concentration not given here
[4] = MM1S cell viability effects, profiling panel, calcein-AM fluorescence, 48 h, basal (AID 1165); conditions: higher = more signal;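 further: viability of MM1S multiple myeloma cells under basal unstimulated conditions; test concentration not given here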
[5] = basal RPMI8226 viability, no added stimulus, profiling panel, cell-based, calcein-AM fluorescence, 48 h, PK04 Diversity Set (AID 1166); conditions: RPMI8226 myeloma viability, higher = more signal;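 further: cells grown under basal conditions without added stimulus; test concentration not given here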
[6] = basal HepG2 mitochondrial membrane potential changes, profiling panel, cell-based, JC-1 fluorescence, 24 h, 100 nL compound (AID 1167); conditions: higher = more signal; further: test concentration not given here
[7] = basal 3T3-L1 adipocyte mitochondrial potential changes, profiling panel, cell-based, JC-1 fluorescence, 3T3-L1 adipocytes, 24 h, 100 nL compound (AID 1168); conditions: JC-1 mitochondrial fluorescence, higher = more signal, called active from +8 up or from −8 down; further: test concentration not given here
[8] = basal RPMI8226 mitochondrial membrane potential changes, profiling panel, cell-based, JC-1 fluorescence, 24 h, 100 nL compound (AID 1169); conditions: RPMI8226 myeloma, JC-1 mitochondrial potential fluorescence, higher = more signal; further: test concentration not given here
[9] = basal MM1S mitochondrial membrane potential changes, profiling panel, cell-based, JC-1 fluorescence, 24 h, 100 nL compound (AID 1170); conditions: higher = more signal; further: test concentration not given here
[10] = A549 lung cancer cell viability effects, profiling panel, resazurin fluorescence, 24 h, PK04 Diversity Set (AID 1171); conditions: higher = more signal, called active from +8 up or from −8 down; further: test concentration not given here
[11] = HepG2 liver cancer cell viability effects, profiling panel, resazurin fluorescence, 24 h, PK04 Diversity Set (AID 1172); conditions: higher = more signal; further: test concentration not given here
[12] = basal S. cerevisiae growth modulation, no modifier, primary screen, OD600, strain BY4716, 24 h, basal condition (AID 1173); conditions: OD600, 24 h, higher = more signal, called active from +8 up or from −8 down
[13] = MM1S myeloma cell viability, profiling panel, resazurin fluorescence, basal, 24 h, PK04 Diversity Set (AID 1174); conditions: higher = more signal, called active from +8 up or from −8 down;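 further: MM1S multiple myeloma cell line; test concentration not given here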
[14] = target: Dihydroorotate dehydrogenase (quinone), mitochondrial (Plasmodium falciparum (isolate 3D7)) (UniProt Q08210); assay: PfDHODH enzyme inhibitors, primary screen, biochemical, C-terminal His tag, absorbance 600 nm (AID 1175); conditions: DCIP absorbance 600 nm, higher = more signal, called active from +8 up or from −8 down;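 further: recombinant parasite enzyme with a five histidine tag at its C terminus; test concentration not given here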
Chain of Dihydroorotate dehydrogenase (quinone), mitochondrial (Plasmodium falciparum (isolate 3D7)) (Q08210 whole entry, looked up): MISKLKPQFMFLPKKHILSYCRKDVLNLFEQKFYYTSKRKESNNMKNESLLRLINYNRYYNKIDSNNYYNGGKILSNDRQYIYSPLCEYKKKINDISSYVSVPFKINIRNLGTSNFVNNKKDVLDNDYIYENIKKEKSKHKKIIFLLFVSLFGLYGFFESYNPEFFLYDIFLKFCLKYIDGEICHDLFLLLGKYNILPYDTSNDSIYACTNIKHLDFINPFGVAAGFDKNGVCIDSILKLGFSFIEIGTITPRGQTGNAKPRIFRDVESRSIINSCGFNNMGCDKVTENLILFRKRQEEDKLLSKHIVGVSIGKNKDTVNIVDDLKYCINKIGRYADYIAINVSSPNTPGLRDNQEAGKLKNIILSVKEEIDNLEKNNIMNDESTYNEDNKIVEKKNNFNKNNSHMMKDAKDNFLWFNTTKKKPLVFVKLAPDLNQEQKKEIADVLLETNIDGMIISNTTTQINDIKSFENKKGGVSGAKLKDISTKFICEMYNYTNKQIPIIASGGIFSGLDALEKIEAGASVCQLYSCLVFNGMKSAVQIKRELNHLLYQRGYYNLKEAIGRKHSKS

[15] = P. aeruginosa biofilm formation inhibitors, primary screen, strain PAO1, LB-PBS medium, absorbance 600 nm (AID 1176); further: test concentration not given here; conditions: P. aeruginosa PAO1 growth/biofilm, A600, 12 h; higher = more signal
[16] = S. cerevisiae RM11-1a growth modifiers, primary screen, strain RM11-1a, OD600, basal, 24 h (AID 1177); conditions: OD600, 24 h, higher = more signal, called active from +8 up or from −8 down;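 further: cultures grown under basal conditions with no added stressor; test concentration not given here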
[17] = E. coli acrAB mutant growth effects, primary screen, E. coli filamentation inducers, strain DRC39, OD650, 24 h (AID 1178); conditions: higher = more signal, called active from +8 up or from −8 down;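 further: growth measured as culture turbidity by optical density at 650 nm; test concentration not given here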
[18] = E. coli acrAB mutant growth effects, primary screen, E. coli filamentation inducers, strain DRC39, OD650, 48 h (AID 1179);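 further: screen aims at cell division blockers that make cells filament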; conditions: E. coli DRC39 delta-acrAB growth, higher = more signal, called active from +8 up or from −8 down
[19] = RPMI8226 myeloma cell viability, profiling panel, resazurin fluorescence, basal, 24 h, PK04 Diversity Set (AID 1180); conditions: higher = more signal;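 further: RPMI8826 multiple myeloma cell line at 5000 cells per well; test concentration not given here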
[20] = target: E3 ubiquitin-protein ligase XIAP (Homo sapiens) (UniProt P98170); assay: XIAP binders, primary screen, biophysical, small-molecule microarray, fluorescence 635 nm (AID 1181); conditions: small-molecule microarray binding, higher = more signal;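 further: score merges 667 nm emission and signal to noise over triplicate slides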
Chain of E3 ubiquitin-protein ligase XIAP (Homo sapiens) (P98170 whole entry, looked up): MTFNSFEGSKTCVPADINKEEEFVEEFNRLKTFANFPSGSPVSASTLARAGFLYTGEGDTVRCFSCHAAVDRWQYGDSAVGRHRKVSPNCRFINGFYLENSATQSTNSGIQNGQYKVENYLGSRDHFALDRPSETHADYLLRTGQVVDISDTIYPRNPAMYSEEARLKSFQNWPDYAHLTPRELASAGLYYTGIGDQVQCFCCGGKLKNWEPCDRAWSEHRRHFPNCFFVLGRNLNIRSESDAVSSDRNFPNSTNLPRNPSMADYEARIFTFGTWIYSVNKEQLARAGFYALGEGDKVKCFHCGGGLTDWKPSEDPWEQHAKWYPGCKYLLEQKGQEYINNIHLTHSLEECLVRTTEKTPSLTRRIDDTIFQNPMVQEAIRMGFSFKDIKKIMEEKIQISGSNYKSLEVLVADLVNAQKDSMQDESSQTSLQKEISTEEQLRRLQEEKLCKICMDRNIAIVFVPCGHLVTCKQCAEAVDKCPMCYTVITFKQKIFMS

CCOC(=O)C[C@H]1[C@H](OC(=O)c2ccc(C(=O)c3ccccc3)cc2)[C@@H](NC(=O)CC(C)C)c2cc(OCCCO)ccc2N1C(=O)c1ccc2ccccc2n1
z-score [1]: 0.713 | z-score [2]: -0.177 | z-score [3]: 0.592 | z-score [4]: 0.143 | z-score [5]: 0.263 | z-score [6]: 2.53 | z-score [7]: 1.59 (inactive) | z-score [8]: 0.944 | z-score [9]: -0.67 | z-score [10]: 0.59 (inactive) | z-score [11]: 0.85 | z-score [12]: 1.1 (inactive) | z-score [13]: -0.469 (inactive) | composite z-score [14]: -0.888 (inactive) | z-score [15]: 0.453 (inactive) | z-score [16]: 0.8 (inactive) | z-score [17]: -0.0708 (inactive) | z-score [18]: 0.648 (inactive) | z-score [19]: -0.0956 | composite z-score [20]: -0.102

CN(C)CCCC[C@@H]1NC(=O)[C@@H]2C[C@H](C(=O)NCCCCCCN)[C@H](c3cccc(OCCO)c3)N2C1=O
z-score [1]: -0.481 | z-score [2]: 1.24 | z-score [3]: -1.21 | z-score [4]: -0.304 | z-score [5]: 0.294 | z-score [6]: -1.3 | z-score [7]: -0.735 (inactive) | z-score [8]: -0.17 | z-score [9]: 0.454 | z-score [10]: -0.511 (inactive) | z-score [11]: -0.06 | z-score [12]: -0.543 (inactive) | z-score [13]: 0.124 (inactive) | composite z-score [14]: -0.981 (inactive) | z-score [15]: 0.187 (inactive) | z-score [16]: -1.17 (inactive) | z-score [17]: -0.459 (inactive) | z-score [18]: -1 (inactive) | z-score [19]: -0.851 | composite z-score [20]: 0.115

CC(C)=CCN[C@H](CO)c1ccccc1
z-score [1]: -0.11 | z-score [2]: 1.93 | z-score [3]: -0.0885 | z-score [4]: -1.22 | z-score [5]: -1.9 | z-score [6]: -0.416 | z-score [7]: 0.476 (inactive) | z-score [8]: -0.0908 | z-score [9]: 0.559 | z-score [10]: -0.278 (inactive) | z-score [11]: -0.347 | z-score [12]: -6.22 (inactive) | z-score [13]: -0.362 (inactive) | composite z-score [14]: -2.14 (inactive) | z-score [15]: -0.517 (inactive) | z-score [16]: -0.17 (inactive) | z-score [17]: -0.387 (inactive) | z-score [18]: -1.49 (inactive) | z-score [19]: -0.974 | composite z-score [20]: 0.213

COCCOC(=O)N1C(=O)[C@@]2(c3cc(C#CC4(O)CCCCCC4)ccc31)[C@H](c1ccc(OCCO)cc1)N1[C@H](c3ccccc3)[C@H](c3ccccc3)OC(=O)[C@H]1[C@@H]2C(=O)N1CCN(c2ncccn2)CC1
z-score [1]: -0.147 | z-score [2]: -0.507 | z-score [3]: -0.0949 | z-score [4]: -0.373 | z-score [5]: 0.182 | z-score [6]: -0.643 | z-score [7]: 0.295 (inactive) | z-score [8]: -0.266 | z-score [9]: -1.19 | z-score [10]: -0.473 (inactive) | z-score [11]: -0.0209 | z-score [12]: 2.29 (inactive) | z-score [13]: -0.549 (inactive) | composite z-score [14]: -1.64 (inactive) | z-score [15]: 2.57 (inactive) | z-score [16]: 3.15 (inactive) | z-score [17]: -0.534 (inactive) | z-score [18]: -0.477 (inactive) | z-score [19]: -0.305 | composite z-score [20]: -0.0582

CCCC[C@@H]1C[C@H]1[C@@H](NC(=O)C(C)(C)C)c1ccc(C(F)(F)F)cc1
z-score [1]: -1.63 | z-score [2]: 0.434 | z-score [3]: -1.6 | z-score [4]: -2.43 | z-score [5]: -3.05 | z-score [6]: -0.754 | z-score [7]: -1.64 (inactive) | z-score [8]: -0.204 | z-score [9]: -1.8 | z-score [10]: 0.419 (inactive) | z-score [11]: -0.549 | z-score [12]: 0.594 (inactive) | z-score [13]: -0.858 (inactive) | composite z-score [14]: -3.55 (inactive) | z-score [15]: 3.07 (inactive) | z-score [16]: 1.17 (inactive) | z-score [17]: -0.483 (inactive) | z-score [18]: -0.631 (inactive) | z-score [19]: 2.01 | composite z-score [20]: 0.0256

CCCC[C@H]1OB(O)C[C@H]2C1=C(COC)C[C@H]1C(=O)N(C)C(=O)[C@H]12
z-score [1]: -0.0959 | z-score [2]: -0.671 | z-score [3]: -0.653 | z-score [4]: -1.34 | z-score [5]: -0.744 | z-score [6]: -1.27 | z-score [7]: 0.0166 (inactive) | z-score [8]: -0.528 | z-score [9]: -0.355 | z-score [10]: -0.531 (inactive) | z-score [11]: -0.627 | z-score [12]: -1.56 (inactive) | z-score [13]: -0.227 (inactive) | composite z-score [14]: -0.682 (inactive) | z-score [15]: 0.118 (inactive) | z-score [16]: -1.11 (inactive) | z-score [17]: -0.748 (inactive) | z-score [18]: -0.595 (inactive) | z-score [19]: -0.45 | composite z-score [20]: 0.144

C=CC[C@@]1(C(=O)NCCN2CCOCC2)N=C(c2ccc(OCCCO)cc2)O[C@@H]1c1ccccc1N=[N+]=[N-]
z-score [1]: 0.391 | z-score [2]: -0.187 | z-score [3]: 0.55 | z-score [4]: -0.669 | z-score [5]: -0.394 | z-score [6]: 1.42 | z-score [7]: 0.602 (inactive) | z-score [8]: -0.244 | z-score [9]: -0.322 | z-score [10]: -0.0072 (inactive) | z-score [11]: -0.1 | z-score [12]: -0.0089 (inactive) | z-score [13]: -1.05 (inactive) | composite z-score [14]: 1.61 (inactive) | z-score [15]: 1.61 (inactive) | z-score [16]: 2.17 (inactive) | z-score [17]: 0.2 (inactive) | z-score [18]: -0.0194 (inactive) | z-score [19]: -0.614 | composite z-score [20]: 0.107

CN(C)CCCCCCNC(=O)[C@H]1C[C@H]2C(=O)N3CCC[C@H]3C(=O)N2[C@H]1c1ccc(O)cc1
z-score [1]: -0.79 | z-score [2]: 0.627 | z-score [3]: -0.952 | z-score [4]: -0.567 | z-score [5]: -0.554 | z-score [6]: 0.661 | z-score [7]: 0.597 (inactive) | z-score [8]: 0.262 | z-score [9]: 0.538 | z-score [10]: -0.636 (inactive) | z-score [11]: -0.564 | z-score [12]: -0.444 (inactive) | z-score [13]: 0.472 (inactive) | composite z-score [14]: -1.76 (inactive) | z-score [15]: 1.44 (inactive) | z-score [16]: -0.327 (inactive) | z-score [17]: 0.113 (inactive) | z-score [18]: -0.523 (inactive) | z-score [19]: -0.0213 | composite z-score [20]: 0.23

COC(=O)C(CC#Cc1ccc2c(c1)[C@]1(C(=O)N2)[C@H](C(=O)Nc2nc3ccccc3s2)[C@H]2C(=O)O[C@H](c3ccccc3)[C@H](c3ccccc3)N2[C@@H]1c1ccccc1OCCO)C(=O)OC
z-score [1]: -0.231 | z-score [2]: 0.728 | z-score [3]: 0.0091 | z-score [4]: -0.426 | z-score [5]: -2.6 | z-score [6]: -2.7 | z-score [7]: -0.502 (inactive) | z-score [8]: -1.17 | z-score [9]: -1.63 | z-score [10]: -0.367 (inactive) | z-score [11]: 0.522 | z-score [12]: 0.839 (inactive) | z-score [13]: -0.334 (inactive) | composite z-score [14]: -4.92 (inactive) | z-score [15]: 2.47 (inactive) | z-score [16]: 2.1 (inactive) | z-score [17]: -0.0715 (inactive) | z-score [18]: 0.037 (inactive) | z-score [19]: -1.1 | composite z-score [20]: 0.472
